HepG2 tox – counter-screen for TGF-b inhibitors: cytotoxicity in HepG2 cells. HepG2 CAGA-GFP viability, ATP luminescence, 18 h. Potency, µM (doses to about 46.1 µM), without a hit: at the highest dose activity change, negative = cytotoxicity, actives largely listed as cytotoxic. 410,000 compounds, 0.76% hits; further: potency means the concentration at half of the fitted maximal effect
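HepG2 CAGA-GFP cells (1000/well, DMEM with 1% FBS) received compound, then TGF-beta at 500 pg/mL final, and were incubated 18 hours at 37 degrees C. Viability was read by CellTiter-Glo luminescence. Media-only wells were set as complete cell-killing and DMSO as no toxicity.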
TDP1 cell noCPT – qHTS for Inhibitors of human tyrosyl-DNA phosphodiesterase 1 (TDP1): qHTS in cells in absence of CPT | 420,000 compounds, 15% hits | Potency, µM (titrated, usually from 46.2 µM), for inactives: at the highest dose activity change, negative = growth inhibition, actives largely listed as inhibitors | DT40 Tdp1-/- hTDP1 cells, no CPT, ATP luminescence, 48 h; further: potency means the concentration at half of the fitted maximal effect; on the % scale 0 is the no-effect control and ±100 the full control effect; nearly all actives have a fitted effect of over 55% in size
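Stably hTDP1-transfected Tdp1-null chicken DT40 cells were treated with library compounds minus camptothecin and grown for at least 48 hr at 37 °C, after which cellular ATP was quantified by luminescence.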
TGFb inhibitor – inhibitors of TGF-b signaling. 410,000 compounds, 1.2% hits. HepG2 CAGA-GFP TGF-b/SMAD3 reporter, GFP fluorescence, 18 h; TGF-beta stimulated, 500 pg/mL final. AID 588855. Potency, µM (top dose mostly 46.1 µM), for inactives: at the top dose activity, negative = inhibition, usual class: inhibitors; further: potency means the concentration at half of the fitted maximal effect; on the % scale 0 is the no-effect control and ±100 the full control effect; nearly all actives have a fitted effect of over 65% in size
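TGF-beta reporter screen: HEPG2 CAGA-GFP, 1% FBS, 500 pg/mL TGF-beta final, 18 h; per-cell GFP summed per well; curves fitted and categorized by class.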
TDP1 cell CPT – DT40-hTDP1 cell growth loss with CPT | chicken DT40 Tdp1-/-;hTDP1 cells + 20 nM CPT, ATP luminescence, 48 h | Potency, µM (series often up to 46.2 µM), for inactives: top-dose activity change, negative = growth inhibition, actives largely listed as inhibitors | 420,000 compounds, 12% hits; further: potency means the concentration at half of the fitted maximal effect; on the % scale 0 is the no-effect control and ±100 the full control effect; nearly all actives have a fitted effect of over 55% in size
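Chicken DT40 Tdp1-/- cells complemented with human TDP1, 400 cells/well, exposed to compounds plus 20 nM camptothecin for at least 48 h at 37 C; viability read as ATP content by CellTiter-Glo luminescence.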
S-ASM inh – inhibitors of human secretory acid sphingomyelinase; P17405; placental ASM, HMU-PC fluorogenic substrate, 60 min; Potency, µM (doses to about 57.5 µM), for inactives: at the highest dose activity change, negative = inhibition, actives largely listed as inhibitors; 340,000 compounds, 0.006% hits; AID 504937; further: potency means the concentration at half of the fitted maximal effect
Target sequence (P17405 47-631 limits assumed): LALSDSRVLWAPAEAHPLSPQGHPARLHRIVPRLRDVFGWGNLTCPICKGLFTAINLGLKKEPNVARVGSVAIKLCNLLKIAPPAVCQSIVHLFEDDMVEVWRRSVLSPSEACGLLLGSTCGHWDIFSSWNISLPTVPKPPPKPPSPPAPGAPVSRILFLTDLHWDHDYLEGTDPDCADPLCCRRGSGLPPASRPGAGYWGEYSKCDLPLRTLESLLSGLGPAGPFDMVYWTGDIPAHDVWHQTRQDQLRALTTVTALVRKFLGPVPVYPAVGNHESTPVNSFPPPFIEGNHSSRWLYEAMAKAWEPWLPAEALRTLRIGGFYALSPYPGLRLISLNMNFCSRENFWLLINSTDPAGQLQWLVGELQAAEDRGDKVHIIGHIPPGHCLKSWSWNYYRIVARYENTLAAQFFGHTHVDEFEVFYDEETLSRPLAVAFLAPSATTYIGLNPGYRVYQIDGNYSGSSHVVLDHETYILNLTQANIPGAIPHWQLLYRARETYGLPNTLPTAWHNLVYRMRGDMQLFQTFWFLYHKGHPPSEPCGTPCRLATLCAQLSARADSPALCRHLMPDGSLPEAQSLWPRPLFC
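qHTS format. ASM enzyme prepared from human placenta hydrolyses the fluorogenic substrate HMU-PC0 (9 uM final) over 60 min at 37 °C after a 10 min compound preincubation.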
IL-1B inflam inh – blocks inflammasome-driven IL-1 beta release; THP-1 LPS/ATP IL-1B secretion, AlphaLISA, 16 h; stronger effect = lower value; activity change, % at 57.5 µM; 360,000 compounds, 4.7% hits; AID 743279; in the data active means activity change below about -50%; inconclusive means mostly about -30% to -49%; further: on the % scale 0 is the no-effect control and ±100 the full control effect
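THP-1 cells pretreated 1 hr with compounds (up to 57.5 uM final), then stimulated with LPS (250 ng/mL final) plus ATP (1.25 mM final); secreted IL-1B measured by AlphaLISA after 16 hr, decreased signal indicating inhibition.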
An asterisk follows results filed as active; ? = inconclusive; . = no result given; ! = not confirmed by another sample. Rows were chosen to be rich in hits. Some 19% of all compounds tested hit in one or more screens of this group. Unless noted, the call rests on the fitted dose curve; in most records, active means well fitted curve in the direction sought with a large enough effect; inconclusive means small, poorly fitted or top-dose-only effect, or another doubt; inactive means no such curve, though single readings can be large; an effect the other way counts as inactive or inconclusive.

SMILES	HepG2 tox	TDP1 cell noCPT	TGFb inhibitor	TDP1 cell CPT	S-ASM inh	IL-1B inflam inh
Cc1cccnc1C(NC(=O)C1CCN(CCOc2ccc(F)cc2)CC1)c1ccc(F)cc1 (configuration not stated)	-14%	?	-10%	?	.	?
Cc1cc(/C=C(/C#N)C(=O)Nc2ccccc2)c(C)n1-c1cccnc1	-4%	?	0%	?	12%	-60*
Cc1cccc(NC(=O)C(=O)c2cc(C)n(-c3ccccc3)c2C)c1C	-15%	?	0%	-8%	.	.
Cc1ccc2nc(-c3ccc(C#N)cc3)c(Cc3ccccc3C(F)(F)F)n2c1	-43%	?	?	23µM*	.	-9
COc1ccc(NS(=O)(=O)c2ccc(S(=O)(=O)N3CCCC3)cc2)cc1Cl	0%	?	-13%	-28%	-3%	-3
O=C(COc1ccc(Cl)cc1Cl)Nc1ccc(-c2ccc(N3CCOCC3)nn2)cc1	9%	?	1%	-9%	-2%	35
CC12CCC(c3c(C(=O)O)nn(-c4ccccc4)c31)C2(C)C (configuration not stated)	-30%	3%	3%	0%	1%	-4
Cc1ccc(C)c(Cn2c(CO)nc3ccccc32)c1	-10%	?	-37%	?	2%	11
CCNc1ccc(Br)cc(C(=O)/C=C/c2ccc3c(c2)OCO3)c1=O	-8%	?	5%	29µM*	-13%	-12
CN1CCN(C(=O)C2CCN(S(=O)(=O)c3ccc4c(c3)oc(=O)n4C)CC2)CC1	5%	-1%	9%	-7%	4%	5
Cc1cccc(N2CCCn3c2nc2c3c(=O)n(CCN3CCOCC3)c(=O)n2C)c1	-1%	?	-12%	21µM*	-7%	24
COC(=O)c1ccccc1C(=O)N(c1ccccc1)c1ccccc1	-25%	15µM*	-3%	6.5µM*	1%	12
CCN1CCN(CC(=O)N2N=C(c3ccc(OC)cc3)CC2c2ccc(OC)cc2)C(=O)C1=O (configuration not stated)	-18%	4%	11%	-3%	-2%	-10
CC(C)Oc1ccc(CNC(=O)CN2C(=O)CCn3nc(-c4cn(C)c5ccccc45)cc32)cc1	-26%	?	?	?	.	.
Cc1cc(C(=O)OCc2nnc(-c3ccccc3)o2)c(C)n1-c1ccccc1	-23%	21µM*	?	18µM*	-7%	-16
CC(C(=O)Nc1ccc(Cl)cc1)N1C(=O)NC2(CCCC2)C1=O (configuration not stated)	-18%	21µM*	4%	?	-1%	-12
CCCOc1cccc(C(=O)N(Cc2ccccc2)C2CCS(=O)(=O)C2)c1 (configuration not stated)	5%	?	0%	-4%	1%	25
N#C/C(=C/c1ccccc1Cl)c1nc(-c2cc3ccccc3oc2=O)cs1	5%	0%	-1%	-2%	.	.
CN(C)c1ccc(O)c2c1C[C@H]1C[C@H]3[C@H](N(C)C)C(=O)C(C(N)=O)=C(O)[C@@]3(O)C(=O)C1=C2O	.	21µM*!	.	6.5µM*	.	.
Cc1cccc(CCN2C(N(C)C)=NC[C@@H]2Cc2ccccc2)c1	-3%	?	2%	?	-4%	-59*
CCCCN1CC[C@H]2C=CC[C@@H](C(=O)NC3CCCCC3)[C@H]2C1=O	23%	?	21%	?	.	.
CCC(CC)COC(=O)C1=C(C)NC(=O)NC1c1ccc(N(C)C)cc1 (configuration not stated)	7.9µM*	21µM*	?	?	-1%	?
COC(=O)[C@]12C(=O)NC[C@H](CN1c1ccc(C(F)(F)F)cc1)N2C	-21%	?	0%	-17%	0%	-9
Cc1cc(Br)cn2c(Cc3cccc(Cl)c3)c(-c3ccco3)nc12	.	21µM*	.	?	.	-2
CCC(=O)N1CCc2cc(Br)cc(S(=O)(=O)CCC(=O)N3CCN(c4cc(C)ccc4C)CC3)c21	-28%	4%	4%	17%	.	.
SMILES	HepG2 tox	TDP1 cell noCPT	TGFb inhibitor	TDP1 cell CPT	S-ASM inh	IL-1B inflam inh
CCOC(=O)c1sc2nc(CSc3ccccc3)nc(N3CCC(C(N)=O)CC3)c2c1C	-27%	23µM*	?	?	-6%	-116*
COc1ccc(N2CCN(c3nc4ccc(C(=O)c5ccccc5)cc4n4cnnc34)CC2)cc1	1%	-96%	-24%	16µM*	.	.
CCn1cc(C(=O)N2CCCC(C(=O)c3ccc4ccccc4c3)C2)cn1 (configuration not stated)	-5%	-14%	-14%	-10%	-2%	-15
O=C(Nc1ccc2ccccc2n1)Nc1ccccc1F	5%	2%	0%	-3%	-2%	52
Cc1cc(C)c(C)c(S(=O)(=O)N[C@@H](C)C(=O)OCC(=O)NC2CCCC(C)C2C)c1C (some centres not stated)	15%	-21%	-4%	-19%	-16%	24
CCOC(=O)C1CCN(Cc2nc3ccc(Cl)cc3n2CCO)CC1	3%	?	-6%	21µM*	1%	-25
Cn1c(COc2ccc(Cl)cc2)nnc1SCc1ncc(-c2ccccc2)o1	-68%	16µM*	?	?	-2%	-12
CN(C(=O)CSc1nc2ccccc2n1Cc1cccc(C(F)(F)F)c1)c1ccccc1	-8%	16µM*	?	18µM*	.	.
COc1ccc(-c2nnc(NC(=O)c3ccc(S(=O)(=O)N4CCc5ccccc5C4)cc3)o2)cc1	-25%	4.5µM*	-10%	4.5µM*	0%	6
Cc1cccc(N2CCN(C(=O)Cn3ncc4c3-c3ccccc3OC4)CC2)c1C	-51%	16µM*	?	18µM*	.	.
COc1ccc(S(=O)(=O)Nc2cc3c(cc2N2CCOCC2)n(C)c(=O)n3C)cc1	-29%	?	-2%	?	.	.

Screens from PubChem BioAssay.
